Screening results deposited in PubChem BioAssay by several laboratories.
BJeLR viability: kills HRASV12-expressing BJeLR cells. BJeLR (HRASV12) viability, CellTiter-Glo ATP luminescence, 48 h. inhibition, % (test concentration not listed). 300,000 compounds, 0.17% hits. AID 1554; in the data active = inhibition above about 50%
MazF activator: activators of E. coli MazEF toxin-antitoxin RNase; P0AE70; FAM/BHQ RNA-DNA oligo cleavage fluorescence, 5 h; activation, % at 20 µM; 350,000 compounds, 0.32% hits; in the data active = activation above about 50%
Target sequence (P0AE70 whole entry, looked up): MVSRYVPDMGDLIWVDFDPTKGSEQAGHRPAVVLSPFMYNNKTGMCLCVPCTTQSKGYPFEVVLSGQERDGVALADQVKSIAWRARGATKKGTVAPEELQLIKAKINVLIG
PrPC TRFRET: reduces human prion protein on the cell surface | 370,000 compounds, 0.43% hits | inhibition, % at 13.8 µM | P04156 | cell surface PrPC, TR-FRET read-out; in the data active = inhibition above about 24%; note: 0% = median of the test wells and 100% = reference compound wells
VHR inh abs: inhibitors of human VHR1 phosphatase (DUSP3) | recombinant VHR phosphatase, pNPP absorbance | inhibition, % at 13.3 µM | P51452 | 290,000 compounds, 0.52% hits; in the data active = inhibition above about 50%
Target sequence (P51452 whole entry, looked up): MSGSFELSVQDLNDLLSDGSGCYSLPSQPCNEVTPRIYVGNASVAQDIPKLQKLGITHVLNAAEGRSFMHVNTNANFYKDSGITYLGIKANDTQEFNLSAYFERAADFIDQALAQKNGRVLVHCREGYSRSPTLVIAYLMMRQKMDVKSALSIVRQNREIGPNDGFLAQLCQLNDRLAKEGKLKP
PfHsp40 yeast: restores yeast growth despite PfHsp40 toxicity; S. cerevisiae expressing PfHsp40, growth rescue, ATP luminescence; growth rescue, % at 12.5 µM; 340,000 compounds, 0.68% hits; in the data active = growth rescue above about 28%, passing the limit was not always enough;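 note: yeast W303a lacking pdr1 and pdr3 grown in galactose medium; growth measured after three days at 30 °C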
PrP 5UTR inh: suppresses PrP 5' UTR mRNA reporter expression. 340,000 compounds, 0.35% hits. cell-based PrP 5' UTR mRNA reporter, plate reader. inhibition, % (concentration not given with the values); in the data active = inhibition above about 52%; note: 0 = median of the neutral control wells
* marks the source's active call; other numbers are inactive results; x = not tested or not shown. Hits are enriched below; roughly 2.1% of the tested compounds scored in any of these assays.

SMILES | BJeLR viability | MazF activator | PrPC TRFRET | VHR inh abs | PfHsp40 yeast | PrP 5UTR inh
CC(=O)Nc1ccc(NC(=O)c2cc([N+](=O)[O-])cc([N+](=O)[O-])c2)cc1 | -3 | 12 | -56 | -28 | 0 | -9
COC(=O)[C@]1(CNC(=O)Nc2ccc(C)c(Cl)c2)CC(=O)N(C)[C@@H]1c1ccccc1 | x | x | 6 | x | x | x
CNC(=O)C[C@H]1C(=O)N(c2ccc(Br)cc2)C[C@@H]1CSC | x | 5 | 2 | x | x | x
Cn1nc(C(F)(F)F)c(/C=N/OC(=O)c2ccccc2Cl)c1SCc1ccc(Cl)cc1 | -2 | 10 | 3 | -15 | 52* | -20
Cc1ccc(C(C)NC(=S)NC2CCCCC2)c(C)c1 (stereo not drawn) | 13 | 0 | 13 | 11 | 7 | 2
CCCc1cc(=O)oc2cc(OCC(=O)NCCCN3CCOCC3)c(Cl)cc12 | 7 | 0 | -9 | 6 | 1 | 4
COc1cc([C@H]2c3[nH]c4ccccc4c3C[C@H]3C(=O)N4[C@@H](c5cc(OC)c(OC)c(OC)c5)c5[nH]c6ccccc6c5C[C@H]4C(=O)N23)cc(OC)c1OC | 83* | -4 | x | -11 | 0 | -5
Cc1ccnc(NC(=O)CCC(=O)N(Cc2ccco2)C(C(=O)NC(C)C)c2ccc(F)cc2)c1 (stereo not drawn) | -2 | -29 | -1 | 27 | 0 | 2
O=c1c(Cl)nc2cc(Cl)ccc2n1CCNc1ncc(C(F)(F)F)cc1Cl | 88* | 24 | x | -8 | -2 | 0
CCN(CC(=O)Nc1cc(Cl)ccc1C)c1ncnc2sc(C)c(C)c12 | 1 | 2 | 11 | 17 | 33* | -18
CCCCCCn1c(=O)[nH]c2nc3cc(N)ccc3nc2c1=O | -14 | 364* | -8 | 26 | x | x
CCOc1cc(C2C(C(=O)c3ccc(C)o3)=C(O)C(=O)N2CCc2ccccc2)ccc1O (stereo not drawn) | 8 | 4 | -8 | 25 | 77* | -20
CC1(C)CC(=O)C(C2C3=C(CC(C)(C)CC3=O)Oc3c(Br)cc(Br)cc32)=C(O)C1 (stereo not drawn) | 2 | 0 | 0 | 23 | 55* | -13
CCOC(=O)c1cccc(NC(=O)CSc2nc(N)cc(N)n2)c1 | 1 | -1 | 10 | 56* | -1 | -6
O=C(N/N=C\c1cccc(Cl)c1)c1n[nH]c2c1CCCC2 | 16 | 1 | 13 | -20 | 0 | -125
COc1ccc(CSc2ccc(-c3nc4ccccn4c3NCc3ccccc3)cc2OC)cc1 | 5 | -11 | 11 | x | 4 | -22
C=CCN1[C@H](C)COc2cccc(F)c2S1(=O)=O | x | x | -5 | x | x | x
Cc1ccc(-c2cc(-c3ccccc3)cc(-c3ccccc3)[n+]2-c2ccccc2)cc1 | 75* | 24 | 27* | x | 1 | -56
CC(=O)NC(c1cccs1)c1cc([N+](=O)[O-])c2cccnc2c1O (stereo not drawn) | 20 | 2 | -5 | -2 | 243* | -23
Cc1cccc(C)c1NC(=O)CSc1nc2[nH]c(=O)cc(O)c2s1 | x | -5 | -5 | x | 0 | -10
C(=N\NC1=Nc2cccc3cccc1c23)/c1ccccc1 | 2 | 509* | -6 | 2 | 0 | -197
O=C(Cn1cnc2ccc(Cl)cc2c1=O)NC1CCS(=O)(=O)C1 (stereo not drawn) | x | 0 | 6 | x | 0 | 6
COC(=O)[C@]12C[C@H](CC(=O)NCc3cccc4ccccc34)C(=O)N(Cc3ccccc3)C1=C[C@H](C1CCCC1)O[C@@H]2C | x | x | 1 | x | x | x
COc1ccc(N2C(N)=NC(N)=NC2(C)C)cc1 | 6 | 6 | 1 | 15 | 0 | -20
COCCNC(=S)N(CCc1c(C)[nH]c2ccc(OC)cc12)Cc1ccco1 | -2 | 7 | 3 | 57* | -1 | -12
SMILES | BJeLR viability | MazF activator | PrPC TRFRET | VHR inh abs | PfHsp40 yeast | PrP 5UTR inh
CCn1c(=O)n(CC)c2cc(N3CCCC3)c(NC(=O)c3cc(Br)ccc3OC)cc21 | 2 | -12 | 5 | -4 | x | x
N#C/C(=C\c1ccc([N+](=O)[O-])cc1)c1nc(C2CC2)cs1 | 6 | 338* | 1 | -7 | 2 | -60
COc1cc(OC)cc(-c2cc3nc(C)c(CCC(=O)NC(C)CCc4ccco4)c(C)n3n2)c1 (stereo not drawn) | -2 | 4 | -4 | -2 | 1 | 1
N#CC(C(=O)NCCc1ccccc1)c1nc2ccccc2nc1N1CCCCC1 (stereo not drawn) | -11 | 150* | -1 | 11 | 0 | -2
Cc1nnc(NC(=O)c2ccc3c(c2)OCO3)s1 | -4 | -4 | 6 | -6 | -1 | -49
Nc1cc(Cl)cc2c1-c1ccc(Cl)cc1C2 | x | 65* | 2 | x | 0 | -30
CSc1ccc(S(=O)(=O)NCC(=O)OCCOc2ccccc2)cc1[N+](=O)[O-] | -11 | 78* | -14 | x | -1 | -18
CCOC(=O)/C=C/C(=O)Nc1cccc([N+](=O)[O-])c1 | -5 | 2 | x | -1 | 189* | -22
Cc1ccc(NC(=O)CS(=O)CC(=O)Nc2ccccc2-c2ccc(C)o2)cc1 (stereo not drawn) | -10 | 300* | -11 | 2 | 0 | -28
COc1cc(C(C)=O)ccc1Oc1ncnc2c1cnn2-c1ccccc1 | 1 | 60* | -4 | -5 | -1 | -4
CN=c1scc(-c2ccccc2F)n1/N=C/c1ccc(O)c(O)c1O | 10 | -13 | -7 | 30 | 30* | 40
CCCN1C/C(=C/c2ccc3c(c2)OCO3)C(=O)/C(=C/c2ccc3c(c2)OCO3)C1 | 53* | -6 | -3 | 15 | 5 | -19
COc1ccc(N2CCC(CNC(=O)Nc3ccc(Cl)cc3)C2)cc1 (stereo not drawn) | -8 | 24 | 7 | 52* | -1 | -16
CCCCn1nnnc1C(c1cccs1)N1CCN(C/C=C/c2ccccc2)CC1 (stereo not drawn) | x | x | -5 | x | x | x
CCC(C)C(=O)Nc1nc(C)c(-c2csc(Nc3cc(Cl)ccc3OC)n2)s1 (stereo not drawn) | 3 | 1 | -2 | 27 | -1 | -18
CC(=O)/C=C/n1c(=S)oc2ccccc21 | 71* | 6 | 7 | -13 | x | x
N#CC(C#N)=C(N)/C(C#N)=C/c1cc(O)c(O)c(O)c1 | x | -43 | 61* | x | 0 | -13
Cc1nc2cc(OCc3cc(C(=O)NC(C)c4cnn(C)c4)no3)ccc2s1 (stereo not drawn) | -4 | 3 | 0 | 51* | 1 | 2
CCC1CCCCN1CCCNC(=O)CC1Oc2ccccc2NC1=O (stereo not drawn) | 0 | -13 | 3 | 12 | -1 | -14
COc1cc(C2C(C#N)=C(N)Oc3n[nH]c(-c4cccs4)c32)cc(OC)c1O (stereo not drawn) | 1 | 60* | 3 | 7 | 1 | -11
COc1cccc(C2=NOC(C(=O)Nc3cc(C)nn3-c3ccccc3)C2)c1OC (stereo not drawn) | -7 | 4 | -4 | 34 | 0 | -27
CN(CC(=O)N1CCCc2c1c(=O)oc1ccc(O)cc21)Cc1ccccc1 | 7 | 5 | -11 | 14 | 0 | -33
O=C1c2ccccc2NC(c2ccc(-c3ccc(C(F)(F)F)cc3)o2)N1O (stereo not drawn) | x | -3 | 3 | x | 279* | 23
Cc1ccc(S(=O)(=O)NCCNS(=O)(=O)c2ccc(C)cc2)cc1 | 1 | 6 | 3 | 58* | 1 | x
